# Values without a mark were called inactive. The rule behind the calls is not given here.
# Molecular target: Pantothenate synthetase (Mycobacterium tuberculosis (strain ATCC 25618 / H37Rv)) (UniProt P9WIL5)
# Test: Coupled enzyme confirmation of inhibitors against recombinant Mtb PanC (AID 375);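 note: 0% = full reaction with vehicle and 100% = no enzyme background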
# Settings: coupled enzyme assay; at 10 µM, stronger effect = higher value
# Pantothenate synthetase (Mycobacterium tuberculosis (strain ATCC 25618 / H37Rv)), sequence (P9WIL5 whole entry, looked up): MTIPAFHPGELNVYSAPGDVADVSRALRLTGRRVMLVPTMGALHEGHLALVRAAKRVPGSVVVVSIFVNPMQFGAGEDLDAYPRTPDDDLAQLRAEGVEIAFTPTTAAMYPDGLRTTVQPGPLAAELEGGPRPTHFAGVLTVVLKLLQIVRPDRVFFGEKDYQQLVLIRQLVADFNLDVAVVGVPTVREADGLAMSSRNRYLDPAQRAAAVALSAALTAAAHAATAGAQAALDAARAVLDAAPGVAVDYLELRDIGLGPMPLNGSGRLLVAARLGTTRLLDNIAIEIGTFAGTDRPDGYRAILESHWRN
row,SMILES,inhibition [%]
1,COc1cc(Cn2c(C(=O)O)cc3sccc32)cc(OC)c1OC,0
2,O=C(CSc1nnc(-c2ccccc2)o1)NC1CCCCC1,0
3,Cn1nnc2cc(C(=O)N3CCCCCC3)ccc21,0
4,O=C(c1ccc(Br)o1)N1CCN(c2ccc3nnc(-c4ccccc4)n3n2)CC1,1
5,CCOc1ccc(C(=O)N2CCN(c3ccccc3)CC2)cc1OCC,1
6,CN1CCN(S(=O)(=O)c2ccc(Sc3nnc(-c4cccs4)n3-c3ccccc3)nc2)CC1,3
7,COc1cccc(-c2nnc(NC(=O)Cc3cccs3)s2)c1,0
8,O=C(Nc1ccncc1)C1c2ccccc2Oc2ccccc21,0
9,O=C(COC(=O)C1CC2C=CC1C2)Nc1ccc2c(c1)OC(F)(F)O2 (stereo not drawn),0
10,CCCn1c(N2CCN(CC(=O)Nc3ccc4c(c3)OCCO4)CC2)nc2ccccc21,6
11,O=C(c1ccc2ccccc2n1)N1CCN(c2ccccc2)CC1,0
12,Cc1cccc(-c2cc3nc4c(c(N5CCC6(CC5)OCCO6)n3n2)CCCC4)c1,4
13,Cc1nc(-c2cccc(-c3noc(C)n3)c2)no1,0
14,Cc1ccccc1CN1CCN(CC(=O)NCc2ccccc2)C1=O,2
15,NC(Cc1ccc(Oc2ccc(O)cc2)cc1)C(=O)O (stereo not drawn),0
16,C=CCn1c(N)c(C(=O)OC(C)(C)C)c2nc3ccccc3nc21,1
17,COC(=O)C(C)Sc1nnc2n(-c3cccc(C)c3)c(=O)c3c4c(sc3n12)CCCC4 (stereo not drawn),1
18,COC(=O)/C=c1/s/c(=C(/C#N)C(=O)N2CCOCC2)n(-c2ccccc2)c1=O,4
19,Cc1ccc(/C(O)=C2/C(=O)C(=O)N(Cc3ccco3)C2c2cccs2)cc1 (stereo not drawn),0
20,Cc1ccc(-c2ccc(SCC(=O)Nc3nonc3C)nn2)cc1,3
21,COc1cccc2c(=O)c3c(cnn3C)n(C)c12,0
22,COc1ccc([C@@H]2Sc3ccccc3N(CCN(C)C)C(=O)[C@@H]2OC(C)=O)cc1,2
23,CCOC(=O)Cn1nc(-c2ccc(Cl)cc2)cc1N,0
